Experimental findings from the supplement of paper PMC10338343 are described below.

± gives the standard deviation. Over roughly 3,700 sequences, “pre-steady-state target cleavage rate” has its median near 0.02; the highest 2% begin near 0.23. Only a selection was taken, and the highest values are over-represented in it overall.

In the assay the test system is MILI (PIWIL2) piRISC loaded with Kctd7 piRNA (26 nt). As to the kind of experiment: pre-steady-state target cleavage rate (min^-1); MIWI and MILI are mouse PIWI proteins and EfPiwi is from a freshwater sponge; tags in brackets are library labels; higher = faster piRNA-guided slicing of the target. The settings on record: guide: Kctd7 piRNA 5'p-UGUUAAUCUCUCAGAGAAGGUGACAG; auxiliary factor: 500 nM mouse GTSF1. The protocol:
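Cleave-'n-Seq: a library of target RNAs (target site embedded in constant flanks, ACAGCATTCCGCGTTAGTGATATCCG... 5' flank; DNA-blocked outside the site) at 0.1 nM was incubated with 1 nM active mouse MILI or MIWI piRISC (synthetic 5'-monophosphorylated piRNA guide) with or without 500 nM mouse GTSF1 at 33 °C for 1 min to 16 h. Uncleaved targets were sequenced and normalised to non-target controls, and the pooled three trials were fitted to a burst-and-steady-state model to give the pre-steady-state cleavage rate (min^-1; k3 is constrained to at most 1e-4). Sequence is the target site only; target names encode pairing extent (gX:gY) and contiguous / 1-mismatch / 2-mismatch / bulge geometry. Fits with R² ≤ 0 are excluded.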
On to UAGUGACACACCUUCUCUGAGAGAUUAUGA, for which the “pre-steady-state target cleavage rate” value amounted to 0.0394 ± 0.012. Regarding UAGUGACUCACCUUCUCUGAGAGAUUCACA, the “pre-steady-state target cleavage rate” value turned out to be 0.314 ± 0.091.

Regarding UAGUCUGUCACCUUCUCUGAGAGAUAAACA, the “pre-steady-state target cleavage rate” value is 0.132 ± 0.022. For UAGUGUGUCACCUUCUUUGAGAGAUUAACA, the “pre-steady-state target cleavage rate” value was 0.229 ± 0.016. Consider UAGUGACACACCUUCUCUGAGAAAUUAACA, for which the “pre-steady-state target cleavage rate” value worked out at 0.219 ± 0.035. As for UAGUCUGUCACCUUCUCUGAGAGAUUCACA, the “pre-steady-state target cleavage rate” value is 0.265 ± 0.059.

Take UAGUGUGUCACCUUCUCUGAGAGAUUAAAA: the “pre-steady-state target cleavage rate” value was found to be 0.108 ± 0.022. Under UAGUGUGUCACCUUGCUCUGAGAGAUUAACA stands 0.248 ± 0.061. The result for UAGUGAGUGACCUUGUCUGAGAGAUUAACA reads 0.0726 ± 0.014. For the sequence UAGUGAGUCACCUUCUCUGAGAGAUUACACA, the “pre-steady-state target cleavage rate” value came to 0.187 ± 0.038. The result for UAGUGUGUCAGCUUCUCUGUGAGAUUAACA reads 0.0415 ± 0.0032; that for UAGUGUGUCAGCUUCUGUGAGAGAUUAACA, 0.129 ± 0.013; that for UAGUCUGUCACCUCUCUGAGAGAUUAACA, 0.208 ± 0.018. Consider UAGUGAGUCACCUUCUCUGAGAGAUAAACA, for which the “pre-steady-state target cleavage rate” value worked out at 0.249 ± 0.052. As to UAGUGACAGACCUCUCUCUGAGAGAUUAACA, the “pre-steady-state target cleavage rate” value is 0.0375 ± 0.0076. In the case of UAGUGAGUCACCUUCUCUGAGAGAUUUUCA, the “pre-steady-state target cleavage rate” value was determined as 0.145 ± 0.044.

For UAGUGUGUCACCUACUCUGAGAGAUUAUGA, the “pre-steady-state target cleavage rate” value amounted to 0.0343 ± 0.015. The result for UAGUCUGUCACCUUCUCUAAGAGAUUAACA reads 0.138 ± 0.0097.

With UAGUGACACACCUUCUCAGAGAGAUUAUGA, the “pre-steady-state target cleavage rate” value worked out at 0.0269 ± 0.01. Consider UAGUGACAGACCGUCUCUGAGAGAUUAACA, for which the “pre-steady-state target cleavage rate” value amounted to 0.0355 ± 0.0065.

UAGUGUGUCAGCUUCUCAGAGAGAUUAACA: the “pre-steady-state target cleavage rate” value worked out at 0.0938 ± 0.0081.

Consider UAGUGUGUCACCUUCUCUGAGAGAUUAAACA, for which the “pre-steady-state target cleavage rate” value is 0.214 ± 0.029. As to UAGUGAGUCACCUUCUCUGAGAGUUUAUCA, the “pre-steady-state target cleavage rate” value was 0.132 ± 0.049. As to UAGUGAGUCACCUUCUCUGAGGAGAUUAACA, the “pre-steady-state target cleavage rate” value was 0.0247 ± 0.011. The result for UAGUCUGUCACCUUCUCUGAGAGAUUAAUA reads 0.118 ± 0.02; that for UAGUGACAGUGGAACUCUGAGAGUUAAACA, less than 0.0001; that for “UAGUGAGUCACCUUCUCUGAGAGAUUAACA [g2:g24:cont:t1A]”, 0.25 ± 0.021. Take UAGUCUGUCUCCUUCUCUGAGAGAUUAAGA: the “pre-steady-state target cleavage rate” value was found to be 0.054 ± 0.012. The result for UAGUGAGGUCACCUUCUCUGAGAGAUUAACA reads 0.242 ± 0.016.

In the case of UAGUGUGUCACCUACUCUGAGAGAUUAUCA, the “pre-steady-state target cleavage rate” value turned out to be 0.239 ± 0.049. Under UAGUCUGUCACCUUCUCUGAGAGAUUCAACA stands 0.324 ± 0.061; under UAGUGACACACCUUCUCUCUGAGAUUAACA, 0.00653 ± 0.0037. Under UAGUGAGUCACCUUCUCUGAGAGAUUAAAA stands 0.135 ± 0.037.

With UAGUCUGUCACCUUCUCUGAGAGUUUAACA, the “pre-steady-state target cleavage rate” value amounted to 0.238 ± 0.04.

For UAGUCUGUCACCUUCUUUGAGAGAUUAACA, the “pre-steady-state target cleavage rate” value was determined as 0.259 ± 0.019. The result for UAGUGAGUCACCUUCUCUGAGAGACUUAACA reads 0.137 ± 0.032; that for “UAGUGACAGUGCUUCUCUGAGAGAUUAACC [g2:g19:cont:t1C]”, 0.0223 ± 0.0053; that for UAGUGUCUCACCUUCUCUGAGAGAUUAUGA, 0.0163 ± 0.0063. As to UAGUGAGACACCUUCUCUGAGAGAUUAACA, the “pre-steady-state target cleavage rate” value worked out at 0.185 ± 0.011. Under “UAGUCUGUCACCUUCUCUGAGAGAUUAACA [g2:g26:cont:t1A]” stands 0.22 ± 0.013; under UAGUGAGUCACCUUCUCUGAGAGAUCUAACA, 0.171 ± 0.035; under UAGUGACAGUCCUUCUCUGUGAGAUUAACA, 0.033 ± 0.0057. Under UAGUGACACACCUUCUCUGAGAGAUUCAACA stands 0.244 ± 0.061. Under UAGUCUCUCACCAUCUCUGAGAGAUUAACA stands 0.0256 ± 0.0069; under UAGUCUGUCACCUUCUCUGAGAGAGUAACA, 0.245 ± 0.033; under UAGUGACAGACCUACUCUGAGAGAUUUACA, 0.0238 ± 0.0093. Consider UAGUGAGUCUCCUUCACUGAGAGAUUAACA, for which the “pre-steady-state target cleavage rate” value was found to be 0.166 ± 0.016. The result for UAGUGACUCAUCCUUCUCUGAGAGAUUAACA reads 0.0582 ± 0.0061; that for UAGUGAGUCACCUUCUCUGAGAGAUCAACA, 0.0788 ± 0.025.

Consider UAGUGUGUCACCUUCUCUGAGAGAUCUAACA, for which the “pre-steady-state target cleavage rate” value is 0.306 ± 0.071. The result for “UAGUCUGUCACCUUCUCUGAGAGAUUAACG [g2:g26:cont:t1G]” reads 0.196 ± 0.011.

Take “UAGUGAGUCACCUUCUCUGAGAGAUUAACC [g2:g24:cont:t1C]”: the “pre-steady-state target cleavage rate” value came out at 0.192 ± 0.018. In the case of UAGUGUGUCACCUUCGUCUGAGAGAUUAACA, the “pre-steady-state target cleavage rate” value turned out to be 0.088 ± 0.012.

Consider UAGUCACUCACCUUCUCUGAGAGAUUAACA, for which the “pre-steady-state target cleavage rate” value was determined as 0.207 ± 0.0095. Turning to UAGUGACACACCUUCUCUGAGAGAUUCACA, the “pre-steady-state target cleavage rate” value came out at 0.258 ± 0.057. Under UAGUGACACACCUUCUGAGAGAGAUUAUGA stands 0.0134 ± 0.0078. Under UAGUGACAGACGUUCUCUCAGAGAUUAACA stands 0.0137 ± 0.0054. The result for UAGUGUGUGACCUUGUCUGAGAGAUUAACA reads 0.0744 ± 0.014; that for UAGUCUGUCCACCUUCUCUGAGAGAUUAACA, 0.15 ± 0.018; that for UAGUCUGUCACCUUCUUCUGAGAGAUUAACA, 0.0864 ± 0.021.

With UAGUGACACACCUACUCUGAGACAUUAACA, the “pre-steady-state target cleavage rate” value amounted to 0.0243 ± 0.0072. In the case of UAGUGUGUCACCUUCUGUCAGAGAUUAACA, the “pre-steady-state target cleavage rate” value came to 0.039 ± 0.0051. UAGUGAGUCAGCUUCUCUGAGAGAUUAACA: the “pre-steady-state target cleavage rate” value turned out to be 0.158 ± 0.013. As for UAGUGUGUCACCUUUUCUGAGAGAUUAACA, the “pre-steady-state target cleavage rate” value turned out to be 0.249 ± 0.02. The result for UAGUGUGUCACCUUCUCUGAGAGUAAAACA reads 0.194 ± 0.057; that for UAGUGACAGAACCUUCUCUGAGAGAUUAACA, 0.0771 ± 0.01.

Take UAGUGAGUCACCUUCUGUGUGAGAUUAACA: the “pre-steady-state target cleavage rate” value stood at 0.0434 ± 0.0067. Under UAGUGUGAGACCUUCUCUGAGAGAUUAACA stands 0.101 ± 0.0091; under UAGUGACCCACCUUCUCUGAGAGAUUAACA, 0.286 ± 0.039.

In the case of UAGUGAGUCACCUUCUCUGAGAGUUUAUGA, the “pre-steady-state target cleavage rate” value came out at 0.275 ± 0.092.

With UAGUGAGUCACCUUCUCUGAGAGUAAAACA, the “pre-steady-state target cleavage rate” value worked out at 0.14 ± 0.045.

With UAGUGUGUCACCUUCUCUGAGAGAAUUAACA, the “pre-steady-state target cleavage rate” value was found to be 0.277 ± 0.048. With UAGUGUGUCACCUUCUCUGAGAGAUAACA, the “pre-steady-state target cleavage rate” value was found to be 0.0605 ± 0.02. For UAGUGACUCAGCUUGUCUGAGAGAUUAACA, the “pre-steady-state target cleavage rate” value was 0.112 ± 0.0088.
